hgDAF-12 ag: activates the H. glycines DAF-12 receptor ligand-binding domain. HEK293 GAL4-hgDAF12 UAS-luciferase reporter, agonist luminescence; normalized to butyrate control. actives 1.8% (n = 370,000). activation, % at 6.8 µM;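 active = activation above a cutoff set at the mean of all screened compounds plus 3 SD, cut at about 10% in these data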;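 note: 0% = DMSO wells and 100% = sodium butyrate wells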
hcDAF12 agonist: activators of H. contortus DAF-12 nuclear receptor; HEK293 hcDAF-12 lit1-tk-luc reporter, luminescence; 0% DMSO, 100% Δ7-dafachronic acid; activation, % at 6.8 µM; actives 1.4% (n = 370,000);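 active = activation above the mean of all tested compounds plus 3 SD, cut at about 5.5% in these data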;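 note: 100% = response to 3 µM Δ7-dafachronic acid high control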
DAX1 inh-1: inhibitors of DAX1 repression of SF-1 activated StAR promoter; HEK293T StAR-luciferase reporter, SF-1/DAX-1 repression relief; inhibition, % at 6.8 µM; actives 1.1% (n = 370,000); AID 652010;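 active = inhibition above the mean over all tested compounds plus 3 SD, cut at about 3.6% in these data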;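 note: 0% = DAX-1 cells with DMSO and 100% = cells lacking DAX-1 with DMSO; higher inhibition means more luminescence from relief of DAX-1 repression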
ssDAF12 agonist: activates DAF-12 receptor from parasite S. stercoralis; HEK293 ssDAF-12/GRIP1 lit1-tk-luc reporter, luminescence; % of 3 µM dafachronic acid response; activation, % at 6.8 µM; actives 1% (n = 370,000);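 active = activation above the mean over all tested compounds plus 3 SD, cut at about 0.9% in these data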;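 note: 0% = DMSO-only wells and 100% = 3 µM delta7-dafachronic acid wells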
DAX1 inh-2: inhibits human nuclear receptor DAX1; P51843; HEK293 Gal4-DAX1 luciferase reporter, luminescence; inhibition, % at 6.75 µM; actives 0.99% (n = 340,000);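 active = inhibition above the mean over all tested compounds plus 3 SD, cut at about 4.2% in these data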;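 note: 0% = DAX1-transfected cells with DMSO and 100% = empty-vector control cells with DMSO; inhibition shows as a rise in luminescence from relieved DAX1 repression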
Target sequence (P51843 207-470 limits assumed): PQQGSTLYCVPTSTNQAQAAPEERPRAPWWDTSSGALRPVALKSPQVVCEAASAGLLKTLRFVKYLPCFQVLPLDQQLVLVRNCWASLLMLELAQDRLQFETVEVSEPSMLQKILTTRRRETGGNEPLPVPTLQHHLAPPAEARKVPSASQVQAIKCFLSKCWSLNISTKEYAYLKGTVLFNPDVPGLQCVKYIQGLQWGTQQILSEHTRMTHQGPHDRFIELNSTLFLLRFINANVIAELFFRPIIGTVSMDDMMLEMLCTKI
* marks the source's active call; other numbers are inactive results; . = not tested or not shown. A selection: hits, their analogues and other compounds. The true share with any hit is near 4.1%.

SMILES | hgDAF-12 ag | hcDAF12 agonist | DAX1 inh-1 | ssDAF12 agonist | DAX1 inh-2
CC(=O)Nc1ccc(-c2ccc3nnc(C)n3n2)cc1 | -3 | 1 | 0 | -2 | 5.1*
C[C@H](NC(=O)c1ccco1)C(=O)Nc1nnc(SCc2ccccc2)s1 | 1 | 1 | 3.7* | -1 | 0
CC(C)N=C(NS(=O)(=O)NC(=O)c1ccccc1)c1ccccc1 | 0 | -2 | 0 | -2 | 1
Cn1c(/C(C#N)=C(\O)c2ccc([N+](=O)[O-])s2)nc2ccccc21 | -2 | -1 | 0 | 0 | 0
CCCN(C(=O)CCNC(=O)Cn1cnc2ccccc2c1=O)c1cccc(Cl)c1 | . | . | . | . | 0
O=C(O)COc1ccc(/C=N/NC(=O)c2ccccc2Br)cc1 | . | . | . | . | 0
CCCCOc1ccc(C(=O)NCC(=O)NC2CCC(C)CC2)cc1 (stereo unspecified) | 1 | -1 | 0 | -1 | -2
COc1ccc(-c2nc3c4ccccc4ccn3c2Cc2cccc(Cl)c2)cc1OC | 4 | 5 | -1 | 1.1* | .
Cc1cnc(NC(=O)Cc2ccc(Br)cc2)s1 | -2 | 0 | 0 | -1 | 0
CCCn1c(CNc2ccc(Br)cc2)nc2ccccc21 | 2 | -2 | -1 | -1 | -1
Clc1ccc(Cl)c(-c2nn3c(COc4ccccc4)nnc3s2)c1 | 0 | 2 | 0 | 1.4* | 1
Cc1ccc(NC(=S)NNC(=O)CSc2nnc(-c3ccc(C)cc3)n2C2CCCCC2)cc1 | 0 | -4 | -1 | -1 | .
COc1ccccc1CNC(=O)c1cc(-c2ccccc2)n(Cc2cc(C)no2)n1 | 1 | 0 | -1 | -2 | 0
Cn1[nH]c(CSc2ccc(Cl)cc2)cc1=O | -1 | -2 | 0 | -1 | -1
CCOc1ccc(CN(C)CC(=O)Nc2cc(OC)c([N+](=O)[O-])cc2C)cc1 | -8 | 4 | -1 | 1.2* | 0
CN(C)C(=O)C1=NOC2(C1)C(=O)Nc1ccccc12 (stereo unspecified) | 3 | -1 | 0 | 0 | .
C/C(=N\Nc1nncc2ccccc12)c1ccc(C(C)(C)C)cc1 | . | . | . | . | 4.9*
COc1ccc(-c2nnc(SCC(=O)NN=C/C=C\c3ccco3)n2-c2ccc(OC)cc2)cc1 | 1 | 0 | 0 | -2 | .
Cc1cc(C(=O)c2ccccc2)nc2ccccc12 | -2 | -2 | 0 | -2 | -1
Cc1nnc2nc(N)[nH]n2c1=O | 1 | -1 | 1 | -1 | .
CCn1ncc(N(C)N)c(Cl)c1=O | 3 | 2 | 0 | 1.1* | 1
COc1ccc(/C=N/NC(=O)c2ccccc2OC)cc1COc1ccc(C)cc1 | 1 | 5.6* | 1 | 1 | 2
Cc1ccccc1C(=O)N/N=C1/SCC(=O)N1Cc1ccccc1 | -5 | -2 | 0 | 16* | -2
Cc1ccc(/C=C/C(=O)c2ccc(C)cc2)cc1 | 3 | -1 | 0 | -1 | -1
CN(C)CC(=O)N[C@H]1C[C@@H]2O[C@H](CO)CC[C@@H]2O[C@@H]1CCc1ccc(-c2ccc(F)cc2)cc1 | 1 | -1 | 0 | -1 | .
SMILES | hgDAF-12 ag | hcDAF12 agonist | DAX1 inh-1 | ssDAF12 agonist | DAX1 inh-2
CC(C)c1ccc(/C=C/C(=O)N2CCOCC2)cc1 | 6 | 0 | 3 | 0.9* | 6.2*
CCn1c(=O)c(C(=O)Nc2ccccc2C)c(O)c2ccccc21 | 3 | 4 | 0 | 1.4* | 1
O=C(NN=C1CCCC1)c1ccn[nH]1 | 12* | 1 | 2 | 1 | 2
CS(=O)(=O)c1ccc(C(=O)NC2CCCCC2)cc1 | 1 | 2 | 0 | -1 | -1
CC(=O)c1ccc(OCC(=O)N(CCC2=CCCCC2)c2c(N)n(Cc3ccccc3)c(=O)[nH]c2=O)cc1 | 4 | -2 | 0 | -1 | 1
COc1ccc(NS(=O)(=O)c2ccc(N3C(=O)CCC3=O)cc2)cc1 | -1 | -1 | -1 | -2 | 4.7*
Cc1oc2c(C)c3oc(=O)c(CCC(=O)NCCCN4CCCC4=O)c(C)c3cc2c1C | 0 | -4 | 0 | -1 | 4.3*
O=C(C1CCN(c2ncnc3c2sc2cccc(F)c23)CC1)N1CCN(Cc2ccccc2)CC1 | -3 | 1 | -1 | -1 | .
